About 7,900 targets were measured; listed, in parts, are those with a hit and a random draw of the rest. About 0.6% of all pairs of compound and target were hits.
Assays:
Assay in all cases: log2 fold change, soluble protein after heating vs DMSO (PISA); higher = thermal stabilisation; K562 cells, 10 uM, 30 min; active = over 0.2 and 3.5 SD of the protein, either way, in both replicates (recomputed)
[1] = compound: COC1=CC=C(C=C1)CN2C=CC3=C2C=C(C=C3)C(=O)NO
Method in brief: (§1)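 K562 cells at 2×10^6 cells/mL were treated for 30 min with 10 μM compound, and aliquots were heated for 3 min over 48°C-58°C before pooling. Extraction used PBS with 0.5% NP-40 at 4°C, and soluble protein was the supernatant after 21,000xg for 90 min, measured by TMTpro 16plex LC-MS/MS with channel sums equalised. Thermal stability values, relative to control samples and from duplicates, are log2 fold changes.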

filanesib = compound: CON(C)C(=O)N1N=C(c2cc(F)ccc2F)S[C@@]1(CCCN)c1ccccc1 [filanesib]
Method in brief: as §1

zotarolimus = compound: CO[C@H]1C[C@@H]2CC[C@@H](C)[C@@](O)(O2)C(=O)C(=O)N2CCCC[C@H]2C(=O)O[C@H]([C@H](C)C[C@@H]2CC[C@H](n3cnnn3)[C@H](OC)C2)CC(=O)[C@H](C)/C=C(\C)[C@@H](O)[C@@H](OC)C(=O)[C@H](C)C[C@H](C)/C=C/C=C/C=C/1C [zotarolimus]
Method in brief: as §1

idasanutlin = compound: COc1cc(C(=O)O)ccc1NC(=O)[C@@H]1N[C@@H](CC(C)(C)C)[C@](C#N)(c2ccc(Cl)cc2F)[C@H]1c1cccc(Cl)c1F [idasanutlin]
Method in brief: as §1

alisertib = compound: COc1cc(Nc2ncc3c(n2)-c2ccc(Cl)cc2C(c2c(F)cccc2OC)=NC3)ccc1C(=O)O [alisertib]
Method in brief: as §1

[2] = compound: COc1cc2nc(-c3cc(F)ccc3O)nc(N[C@@H]3CNC[C@H]3C(C)(C)O)c2cc1OC
Method in brief: as §1

gefitinib = compound: COc1cc2ncnc(Nc3ccc(F)c(Cl)c3)c2cc1OCCCN1CCOCC1 [gefitinib]
Method in brief: as §1

[3] = compound: COc1cccc2cc(-c3nc([C@H]4CC[C@H](C(=O)O)CC4)n4ncnc(N)c34)[nH]c12
Method in brief: as §1

lapatinib = compound: CS(=O)(=O)CCNCc1ccc(-c2ccc3ncnc(Nc4ccc(OCc5cccc(F)c5)c(Cl)c4)c3c2)o1 [lapatinib]
Method in brief: as §1

pictilisib = compound: CS(=O)(=O)N1CCN(Cc2cc3nc(-c4cccc5[nH]ncc45)nc(N4CCOCC4)c3s2)CC1 [pictilisib]
Method in brief: as §1

[4] = compound: CS(=O)(=O)c1ccc(-c2cnc(N)c(C(=O)Nc3ccccc3)n2)cc1
Method in brief: as §1

crizotinib = compound: C[C@@H](Oc1cc(-c2cnn(C3CCNCC3)c2)cnc1N)c1c(Cl)ccc(F)c1Cl [crizotinib]
Method in brief: as §1

[5] = compound: C[C@@H]1COCCN1C2=NC(=NC(=C2)C3(CC3)S(=O)(=O)C)C4=C5C=CNC5=CC=C4
Method in brief: as §1

[6] = compound: C[C@H](C1=CC=C(C=C1)C(=O)NC2=C3C=CNC3=NC=C2)N
Method in brief: as §1

duvelisib = compound: C[C@H](Nc1ncnc2nc[nH]c12)c1cc2cccc(Cl)c2c(=O)n1-c1ccccc1 [duvelisib]
Method in brief: as §1

gandotinib = compound: Cc1cc(Nc2cc(CN3CCOCC3)c3nc(C)c(Cc4ccc(Cl)cc4F)n3n2)n[nH]1 [gandotinib]
Method in brief: as §1

tozasertib = compound: Cc1cc(Nc2cc(N3CCN(C)CC3)nc(Sc3ccc(NC(=O)C4CC4)cc3)n2)n[nH]1 [tozasertib]
Method in brief: as §1

[7] = compound: Cc1cc(SCc2sc(-c3ccc(C(F)(F)F)cc3)nc2C)ccc1OCC(=O)O
Method in brief: as §1

doramapimod = compound: Cc1ccc(-n2nc(C(C)(C)C)cc2NC(=O)Nc2ccc(OCCN3CCOCC3)c3ccccc23)cc1 [doramapimod]
Method in brief: as §1

ispinesib = compound: Cc1ccc(C(=O)N(CCCN)[C@@H](c2nc3cc(Cl)ccc3c(=O)n2Cc2ccccc2)C(C)C)cc1 [ispinesib]
Method in brief: as §1

Measured: log2 fold change

FEN1 (UniProt P39748)
Sequence of UniProt P39748 (P39748 whole entry, looked up): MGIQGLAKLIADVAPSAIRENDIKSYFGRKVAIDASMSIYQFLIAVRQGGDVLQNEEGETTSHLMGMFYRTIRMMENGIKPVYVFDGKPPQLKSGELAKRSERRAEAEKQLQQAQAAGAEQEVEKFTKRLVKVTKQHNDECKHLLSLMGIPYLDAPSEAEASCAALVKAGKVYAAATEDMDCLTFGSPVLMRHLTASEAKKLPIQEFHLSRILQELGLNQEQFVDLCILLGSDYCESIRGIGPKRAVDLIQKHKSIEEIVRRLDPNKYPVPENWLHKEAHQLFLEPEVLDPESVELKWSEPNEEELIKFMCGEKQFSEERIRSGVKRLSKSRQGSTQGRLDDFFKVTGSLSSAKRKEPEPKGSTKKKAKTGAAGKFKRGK
inactive: [1] 0.06 | filanesib -0.215 | zotarolimus 0.027 | idasanutlin -0.099 | alisertib 0.019 | [2] 0.039 | gefitinib -0.029 | [3] 0.096 | lapatinib -0.098 | pictilisib -0.005 | [4] 0.018 | [5] 0.367 | [6] -0.018 | duvelisib 0.07 | gandotinib -0.162 | tozasertib -0.024 | [7] 0.177 | doramapimod -0.065 | ispinesib -0.126
active: crizotinib -0.488

IFI30 (UniProt P13284)
inactive: [1] 0.04 | filanesib 0.061 | zotarolimus 0.06 | idasanutlin 0.027 | alisertib -0.11 | [2] -0.133 | gefitinib -0.035 | [3] 0.01 | lapatinib 0.147 | pictilisib -0.02 | [4] 0.013 | crizotinib -0.011 | [5] -0.083 | [6] -0.02 | duvelisib -0.129 | gandotinib 0.042 | tozasertib 0.027 | [7] 0.035 | doramapimod -0.044 | ispinesib 0.002

FAM91A1 (UniProt Q658Y4)
inactive: [1] -0.081 | filanesib -0.059 | zotarolimus 0.029 | idasanutlin -0.044 | alisertib -0.076 | [2] -0.003 | gefitinib -0.013 | [3] 0.035 | lapatinib 0.045 | pictilisib -0.047 | [4] -0.11 | crizotinib -0.006 | [5] 0.192 | [6] -0.034 | duvelisib -0.008 | gandotinib -0.08 | tozasertib 0.022 | [7] -0.001 | doramapimod -0.012 | ispinesib 0.014

HOMER1 (UniProt Q86YM7)
Sequence of UniProt Q86YM7 (Q86YM7 whole entry, looked up): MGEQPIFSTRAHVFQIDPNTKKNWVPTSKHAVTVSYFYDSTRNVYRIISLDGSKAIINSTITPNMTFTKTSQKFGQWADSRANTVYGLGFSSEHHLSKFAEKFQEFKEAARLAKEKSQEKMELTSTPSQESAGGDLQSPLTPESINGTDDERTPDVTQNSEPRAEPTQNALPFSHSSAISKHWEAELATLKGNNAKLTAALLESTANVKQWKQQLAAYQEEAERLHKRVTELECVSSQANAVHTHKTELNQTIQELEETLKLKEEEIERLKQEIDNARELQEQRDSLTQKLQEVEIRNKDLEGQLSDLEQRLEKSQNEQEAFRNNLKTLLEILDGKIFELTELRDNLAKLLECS
inactive: [1] 0.168 | filanesib 0.051 | zotarolimus 0.043 | idasanutlin 0.011 | alisertib -0.083 | [2] -0.023 | gefitinib 0.086 | [3] -0.042 | lapatinib 0.073 | pictilisib -0.001 | [4] -0.011 | crizotinib -0.015 | [5] 0.071 | [6] -0.014 | duvelisib 0.024 | gandotinib -0.068 | tozasertib 0.046 | [7] -0.002 | doramapimod 0.027 | ispinesib 0.083

HIST2H3A (UniProt Q71DI3)
inactive: [1] 0.037 | filanesib 0.268 | zotarolimus -0.167 | idasanutlin 0.508 | alisertib 0.001 | [2] -0.106 | gefitinib 0.061 | [3] -0.367 | lapatinib 0.065 | pictilisib -0.021 | [4] -0.106 | crizotinib -0.327 | [5] -0.204 | [6] 0.399 | duvelisib -0.359 | gandotinib -0.014 | tozasertib 0.106 | [7] -0.031 | doramapimod 0.098 | ispinesib -0.081

HNRNPC isoform 2 (UniProt P07910)
Sequence of UniProt P07910 (P07910 whole entry, looked up): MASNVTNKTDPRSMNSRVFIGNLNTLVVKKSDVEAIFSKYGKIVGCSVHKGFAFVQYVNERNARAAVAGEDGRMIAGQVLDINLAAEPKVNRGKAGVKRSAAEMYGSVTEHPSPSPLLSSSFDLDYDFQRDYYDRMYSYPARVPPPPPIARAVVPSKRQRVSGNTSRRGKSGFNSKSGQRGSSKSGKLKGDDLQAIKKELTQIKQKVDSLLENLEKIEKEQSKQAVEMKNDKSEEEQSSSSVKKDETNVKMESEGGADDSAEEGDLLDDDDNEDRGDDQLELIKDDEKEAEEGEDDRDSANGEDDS
inactive: [1] 0.009 | filanesib 0.39 | zotarolimus -0.024 | idasanutlin 0.796 | alisertib -0.052 | [2] -0.041 | gefitinib 0.002 | [3] -0.065 | lapatinib -0.026 | pictilisib 0.065 | [4] -0.176 | crizotinib -0.061 | [5] -0.239 | [6] 0.532 | duvelisib -0.076 | gandotinib 0.197 | tozasertib 0.05 | [7] 0.125 | doramapimod 0.088 | ispinesib -0.35

HADHB (UniProt P55084)
Sequence of UniProt P55084 (P55084 whole entry, looked up): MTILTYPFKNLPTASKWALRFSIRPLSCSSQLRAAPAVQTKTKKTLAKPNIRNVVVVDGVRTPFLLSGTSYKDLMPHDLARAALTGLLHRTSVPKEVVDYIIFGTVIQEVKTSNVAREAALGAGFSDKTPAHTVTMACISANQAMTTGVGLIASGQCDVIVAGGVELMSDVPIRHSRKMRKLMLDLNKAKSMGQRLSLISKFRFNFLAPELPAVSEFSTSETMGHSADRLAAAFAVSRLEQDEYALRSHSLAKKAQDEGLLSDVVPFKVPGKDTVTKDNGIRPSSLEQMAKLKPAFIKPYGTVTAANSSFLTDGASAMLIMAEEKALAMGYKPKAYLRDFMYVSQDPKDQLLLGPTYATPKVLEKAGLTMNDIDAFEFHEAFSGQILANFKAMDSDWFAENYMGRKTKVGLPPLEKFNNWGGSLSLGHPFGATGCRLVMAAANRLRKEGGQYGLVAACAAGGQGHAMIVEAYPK
inactive: [1] 0.248 | filanesib 0.094 | zotarolimus 0.038 | idasanutlin -0.263 | alisertib -0.026 | [2] 0.217 | gefitinib 0.17 | [3] -0.085 | lapatinib 0.086 | pictilisib 0.383 | [4] -0.087 | crizotinib 0.109 | [5] 0.099 | [6] -0.023 | duvelisib 0.229 | gandotinib 0.083 | tozasertib -0.112 | [7] 0.138 | doramapimod 0.167 | ispinesib 0.199

HNRNPK isoform 2 (UniProt P61978)
inactive: [1] 0.008 | filanesib -0.001 | zotarolimus -0.022 | idasanutlin -0.011 | alisertib -0.004 | [2] -0.035 | gefitinib 0.051 | [3] 0.049 | lapatinib -0.016 | pictilisib 0.004 | [4] -0.01 | crizotinib 0.072 | [5] 0.074 | [6] -0.028 | duvelisib 0.036 | gandotinib -0.108 | tozasertib -0.021 | [7] 0.052 | doramapimod -0.064 | ispinesib -0.025

FERMT3 (UniProt Q86UX7)
Sequence of UniProt Q86UX7 (Q86UX7 whole entry, looked up): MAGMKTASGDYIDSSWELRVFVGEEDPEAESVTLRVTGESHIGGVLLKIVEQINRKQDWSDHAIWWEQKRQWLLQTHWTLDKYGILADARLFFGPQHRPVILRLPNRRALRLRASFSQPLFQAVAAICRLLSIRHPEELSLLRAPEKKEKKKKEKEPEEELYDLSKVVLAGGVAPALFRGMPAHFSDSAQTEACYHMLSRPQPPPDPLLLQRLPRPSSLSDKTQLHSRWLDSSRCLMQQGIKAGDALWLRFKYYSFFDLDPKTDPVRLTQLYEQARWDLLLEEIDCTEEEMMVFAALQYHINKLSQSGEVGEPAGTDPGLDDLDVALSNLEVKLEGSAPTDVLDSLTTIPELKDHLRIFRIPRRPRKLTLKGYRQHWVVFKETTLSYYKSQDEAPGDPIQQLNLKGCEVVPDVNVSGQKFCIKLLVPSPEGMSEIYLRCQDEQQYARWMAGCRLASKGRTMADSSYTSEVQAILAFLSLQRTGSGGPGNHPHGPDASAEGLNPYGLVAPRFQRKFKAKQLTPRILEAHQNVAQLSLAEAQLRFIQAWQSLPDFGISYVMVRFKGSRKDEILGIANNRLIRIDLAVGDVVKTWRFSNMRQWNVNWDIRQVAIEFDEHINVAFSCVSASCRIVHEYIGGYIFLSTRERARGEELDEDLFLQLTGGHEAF
inactive: [1] 0.046 | filanesib -0.037 | zotarolimus 0.033 | idasanutlin -0.068 | alisertib -0.104 | [2] 0 | gefitinib -0.007 | [3] 0.001 | lapatinib -0.006 | pictilisib 0.009 | [4] 0.038 | crizotinib -0.091 | [5] 0.02 | [6] -0.04 | duvelisib 0.005 | gandotinib -0.064 | tozasertib 0.022 | [7] 0.057 | doramapimod 0.001 | ispinesib -0.04

HK2 (UniProt P52789)
active: pictilisib -0.353 | gandotinib -0.297
inactive: [1] 0.035 | filanesib 0.031 | zotarolimus 0.03 | idasanutlin -0.064 | alisertib -0.124 | [2] 0.097 | gefitinib -0.07 | [3] 0.005 | lapatinib -0.206 | [4] -0.156 | crizotinib 0.082 | [5] 0.03 | [6] -0.014 | duvelisib 0.014 | tozasertib -0.028 | [7] 0.013 | doramapimod -0.026 | ispinesib 0.161

GSTM4 (UniProt Q03013)
Sequence of UniProt Q03013 (Q03013 whole entry, looked up): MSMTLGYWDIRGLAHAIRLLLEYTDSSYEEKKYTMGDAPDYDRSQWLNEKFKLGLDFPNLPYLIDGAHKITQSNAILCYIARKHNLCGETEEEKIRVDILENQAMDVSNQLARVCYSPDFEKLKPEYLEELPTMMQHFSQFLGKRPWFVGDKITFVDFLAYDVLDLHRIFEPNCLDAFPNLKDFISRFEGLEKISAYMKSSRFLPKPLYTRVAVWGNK
inactive: [1] 0.027 | filanesib 0.103 | zotarolimus 0.084 | idasanutlin 0.031 | alisertib 0.061 | [2] 0.084 | gefitinib -0.056 | [3] 0.068 | lapatinib 0.031 | pictilisib 0.022 | [4] -0.181 | crizotinib -0.006 | [5] 0.004 | [6] 0.054 | duvelisib 0.101 | gandotinib -0.028 | tozasertib -0.068 | [7] 0.035 | doramapimod -0.037 | ispinesib -0.012

GMEB1 (UniProt Q9Y692)
Sequence of UniProt Q9Y692 (Q9Y692 whole entry, looked up): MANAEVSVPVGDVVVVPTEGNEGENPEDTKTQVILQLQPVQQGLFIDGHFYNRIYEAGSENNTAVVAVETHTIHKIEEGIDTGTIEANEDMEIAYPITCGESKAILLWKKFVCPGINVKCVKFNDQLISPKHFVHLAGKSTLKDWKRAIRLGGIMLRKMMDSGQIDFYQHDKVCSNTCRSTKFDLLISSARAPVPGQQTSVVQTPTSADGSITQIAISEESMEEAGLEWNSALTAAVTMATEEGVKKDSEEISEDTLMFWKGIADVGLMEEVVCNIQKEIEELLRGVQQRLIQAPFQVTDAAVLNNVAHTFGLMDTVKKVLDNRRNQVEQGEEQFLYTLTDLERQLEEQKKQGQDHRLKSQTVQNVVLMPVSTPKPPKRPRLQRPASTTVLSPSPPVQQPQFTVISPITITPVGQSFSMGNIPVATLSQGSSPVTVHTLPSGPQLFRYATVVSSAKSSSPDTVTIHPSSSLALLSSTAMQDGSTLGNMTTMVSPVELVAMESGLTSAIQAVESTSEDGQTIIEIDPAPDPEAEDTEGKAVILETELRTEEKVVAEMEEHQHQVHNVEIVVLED
inactive: [1] 0.049 | filanesib 0.205 | zotarolimus 0.042 | idasanutlin 0.027 | alisertib -0.041 | [2] -0.042 | gefitinib -0.049 | [3] 0.008 | lapatinib 0.031 | pictilisib -0.087 | [4] -0.036 | crizotinib 0.02 | [5] 0.04 | [6] -0.045 | duvelisib 0.025 | gandotinib -0.11 | tozasertib 0.03 | [7] 0.049 | doramapimod -0.038 | ispinesib 0.01

H2AZ1 (UniProt P0C0S5)
Sequence of UniProt P0C0S5 (P0C0S5 whole entry, looked up): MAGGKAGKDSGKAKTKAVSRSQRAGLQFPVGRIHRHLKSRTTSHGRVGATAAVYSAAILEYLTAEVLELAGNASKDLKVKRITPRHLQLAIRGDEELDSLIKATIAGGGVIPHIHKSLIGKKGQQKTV
inactive: [1] 0.05 | filanesib 0.353 | zotarolimus -0.113 | idasanutlin 0.266 | alisertib 0.039 | [2] -0.046 | gefitinib 0.121 | [3] -0.161 | lapatinib 0 | pictilisib -0.09 | [4] -0.027 | crizotinib -0.062 | [5] -0.47 | [6] 0.345 | duvelisib -0.09 | gandotinib -0.006 | tozasertib -0.146 | [7] -0.084 | doramapimod 0.178 | ispinesib -0.147

GNPAT (UniProt O15228)
inactive: [1] 0.008 | filanesib -0.054 | zotarolimus 0.064 | idasanutlin -0.05 | alisertib -0.038 | [2] -0.022 | gefitinib 0.03 | [3] 0 | lapatinib 0.061 | pictilisib 0.148 | [4] 0.029 | crizotinib -0.071 | [5] 0.087 | [6] -0.088 | duvelisib 0.021 | gandotinib -0.076 | tozasertib -0.002 | [7] 0.06 | doramapimod 0.034 | ispinesib -0.006

GUSB (UniProt P08236)
Sequence of UniProt P08236 (P08236 whole entry, looked up): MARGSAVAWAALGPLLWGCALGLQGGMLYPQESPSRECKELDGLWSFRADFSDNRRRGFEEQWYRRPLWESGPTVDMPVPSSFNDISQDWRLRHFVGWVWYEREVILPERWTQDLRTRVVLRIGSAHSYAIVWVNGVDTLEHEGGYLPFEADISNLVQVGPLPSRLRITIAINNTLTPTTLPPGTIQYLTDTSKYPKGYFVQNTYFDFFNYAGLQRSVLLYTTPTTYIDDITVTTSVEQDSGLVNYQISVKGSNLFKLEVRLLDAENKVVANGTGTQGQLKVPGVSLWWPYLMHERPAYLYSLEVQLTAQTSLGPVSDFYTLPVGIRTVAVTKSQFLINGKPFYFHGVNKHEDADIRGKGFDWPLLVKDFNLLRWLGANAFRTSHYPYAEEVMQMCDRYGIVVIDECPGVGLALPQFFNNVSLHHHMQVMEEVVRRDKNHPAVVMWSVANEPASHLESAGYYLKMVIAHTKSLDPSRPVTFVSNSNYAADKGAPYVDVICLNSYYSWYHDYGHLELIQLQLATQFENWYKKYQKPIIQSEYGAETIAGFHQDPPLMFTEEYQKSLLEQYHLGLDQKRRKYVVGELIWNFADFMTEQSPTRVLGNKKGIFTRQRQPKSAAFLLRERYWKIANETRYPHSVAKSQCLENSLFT
inactive: [1] -0.063 | filanesib -0.016 | zotarolimus 0.014 | idasanutlin 0.034 | alisertib 0.022 | [2] -0.084 | gefitinib -0.013 | [3] -0.027 | lapatinib 0.016 | pictilisib 0.098 | [4] 0.053 | crizotinib 0.004 | [5] -0.018 | [6] 0.063 | duvelisib 0.066 | gandotinib 0.051 | tozasertib 0.006 | [7] -0.039 | doramapimod 0.042 | ispinesib -0.03

HIP1R (UniProt O75146)
Sequence of UniProt O75146 (O75146 whole entry, looked up): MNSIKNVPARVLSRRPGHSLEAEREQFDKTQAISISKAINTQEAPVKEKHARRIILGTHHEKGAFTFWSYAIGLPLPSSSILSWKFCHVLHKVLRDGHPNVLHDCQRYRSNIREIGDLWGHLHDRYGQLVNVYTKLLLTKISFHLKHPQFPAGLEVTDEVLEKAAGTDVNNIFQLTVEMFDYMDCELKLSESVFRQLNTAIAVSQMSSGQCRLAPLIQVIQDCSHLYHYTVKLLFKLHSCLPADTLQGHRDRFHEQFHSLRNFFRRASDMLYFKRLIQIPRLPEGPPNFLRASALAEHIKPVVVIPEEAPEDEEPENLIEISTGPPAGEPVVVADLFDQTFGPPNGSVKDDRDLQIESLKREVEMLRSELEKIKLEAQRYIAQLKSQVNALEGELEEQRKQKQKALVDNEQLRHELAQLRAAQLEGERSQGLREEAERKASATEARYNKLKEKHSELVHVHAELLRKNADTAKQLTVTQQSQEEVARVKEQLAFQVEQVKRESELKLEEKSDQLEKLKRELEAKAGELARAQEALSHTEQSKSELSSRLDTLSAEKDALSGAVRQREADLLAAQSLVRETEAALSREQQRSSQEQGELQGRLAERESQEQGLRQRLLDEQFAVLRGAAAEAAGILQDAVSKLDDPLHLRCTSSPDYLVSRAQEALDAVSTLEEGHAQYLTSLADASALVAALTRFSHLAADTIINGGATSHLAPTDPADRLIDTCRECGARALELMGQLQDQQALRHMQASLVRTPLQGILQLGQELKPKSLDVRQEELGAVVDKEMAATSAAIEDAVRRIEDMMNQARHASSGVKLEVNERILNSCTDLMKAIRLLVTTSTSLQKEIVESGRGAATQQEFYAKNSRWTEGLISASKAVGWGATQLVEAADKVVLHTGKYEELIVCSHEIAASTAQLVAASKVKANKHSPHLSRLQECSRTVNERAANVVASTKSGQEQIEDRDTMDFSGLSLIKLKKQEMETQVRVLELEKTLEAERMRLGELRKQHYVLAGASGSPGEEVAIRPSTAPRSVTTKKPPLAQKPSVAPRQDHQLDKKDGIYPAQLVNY
inactive: [1] -0.011 | filanesib -0.039 | zotarolimus -0.034 | idasanutlin -0.046 | alisertib 0.114 | [2] 0.027 | gefitinib -0.025 | [3] 0 | lapatinib -0.041 | pictilisib -0.011 | [4] 0.016 | crizotinib -0.1 | [5] 0.058 | [6] 0.026 | duvelisib -0.045 | gandotinib -0.069 | tozasertib -0.008 | [7] 0.029 | doramapimod 0.007 | ispinesib -0.097

Source: the supplement of paper PMC10849652
